Assay results published in the supplement of paper PMC6555819.

Legend:
Test in all cases: PBM binding z-score (relative to random genomic background probes); higher = stronger binding; sequences stand for … in GC…GCGATTGACAGCGTAGAATGAAGG
[1] = system: RARb homodimer (NR concentration 270 nM)
Procedure, shortened: (§1)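 Binding buffer was PBS pH 7.4 with 2% milk, 0.02% Triton X-100, 1 mM DTT, 0.2 mg/mL BSA and 0.4 mg/ml salmon testes DNA. In it, ligand-free nuclear receptor dimers were incubated 1 h on custom Agilent 4×180K protein-binding microarrays carrying double-stranded probes. Antibodies against each partner (one per run) detected binding, and z-scores were calculated against random background probes after regression normalization of scanned fluorescence.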

[2] = system: RARg:RXRa (NR concentration 270 nM, RXRa partner concentration 90 nM)
Procedure, shortened: as §1

[3] = system: RARg homodimer (NR concentration 270 nM)
Procedure, shortened: as §1

[4] = system: RXRa DBDmut IVT, anti-RXR (DBD mutation: RXRa K156A/R161A, NR concentration 90 nM)
Procedure, shortened: as §1

[5] = system: RXRa homodimer (NR concentration 180 nM)
Procedure, shortened: as §1

[6] = system: THRa:RXRa (NR concentration 90 nM, RXRa partner concentration 90 nM)
Procedure, shortened: as §1

[7] = system: THRa homodimer (NR concentration 90 nM)
Procedure, shortened: as §1

[8] = system: VDR:RXRa (NR concentration 270 nM, RXRa partner concentration 90 nM)
Procedure, shortened: as §1

[9] = system: VDR homodimer (NR concentration 270 nM)
Procedure, shortened: as §1

Sequence: CCTCGGAGGACAACAGGAGGTCAGTGCTGCCAGA
- PBM binding z-score [1]: 3.56
- PBM binding z-score [2]: 3.16
- PBM binding z-score [3]: 3.22
- PBM binding z-score [4]: 0.309
- PBM binding z-score [5]: 1.28
- PBM binding z-score [6]: 2.64
- PBM binding z-score [7]: 0.965
- PBM binding z-score [8]: 1.59
- PBM binding z-score [9]: 1.21

Sequence: TCGAGTAGGTTACCAATGGGGCATTCAACTTTCT
- PBM binding z-score [1]: 1.11
- PBM binding z-score [2]: 1.49
- PBM binding z-score [3]: 0.547
- PBM binding z-score [4]: 0.496
- PBM binding z-score [5]: 1.01
- PBM binding z-score [6]: 0.551
- PBM binding z-score [7]: -0.246
- PBM binding z-score [8]: 0.521
- PBM binding z-score [9]: -0.194

Sequence: TTACCAAGGTGAGGTGAGGTCGTTGATCCAACTC
- PBM binding z-score [1]: 2.09
- PBM binding z-score [2]: 1.42
- PBM binding z-score [3]: 1.41
- PBM binding z-score [4]: 0.267
- PBM binding z-score [5]: 1.86
- PBM binding z-score [6]: 4.41
- PBM binding z-score [7]: 2.84
- PBM binding z-score [8]: 4.3
- PBM binding z-score [9]: 2.28

Sequence: GCAGACAGGTGAAACGCAGGTAATTCAGGGTGGC
- PBM binding z-score [1]: 0.413
- PBM binding z-score [2]: 0.684
- PBM binding z-score [3]: 0.304
- PBM binding z-score [4]: -0.376
- PBM binding z-score [5]: 0.614
- PBM binding z-score [6]: 1.38
- PBM binding z-score [7]: -0.381
- PBM binding z-score [8]: -0.324
- PBM binding z-score [9]: -0.586

Sequence: CCAGACAGGTTAGAAGGTAACTCAGCCTCGATTA
- PBM binding z-score [1]: 0.786
- PBM binding z-score [2]: 0.637
- PBM binding z-score [3]: 0.641
- PBM binding z-score [4]: 0.0628
- PBM binding z-score [5]: 0.699
- PBM binding z-score [6]: 0.493
- PBM binding z-score [7]: 0.212
- PBM binding z-score [8]: 0.114
- PBM binding z-score [9]: 0.658

Sequence: CCAGACAGGTGAAAGATAACTCAGTCTGGTACGC
- PBM binding z-score [1]: 0.244
- PBM binding z-score [2]: 0.614
- PBM binding z-score [3]: 0.6
- PBM binding z-score [4]: 0.193
- PBM binding z-score [5]: 0.775
- PBM binding z-score [6]: 0.125
- PBM binding z-score [7]: -0.296
- PBM binding z-score [8]: 0.17
- PBM binding z-score [9]: 0.339

Sequence: GTACCAAGGCGAATAGGTCGTTGATGAGTAGGCG
- PBM binding z-score [1]: 0.278
- PBM binding z-score [2]: 0.265
- PBM binding z-score [3]: 0.191
- PBM binding z-score [4]: -0.465
- PBM binding z-score [5]: 0.543
- PBM binding z-score [6]: 0.0285
- PBM binding z-score [7]: -0.524
- PBM binding z-score [8]: -0.145
- PBM binding z-score [9]: -0.0798

Sequence: ACTTACGGGTAAACGAGGTTATAGCACGCGTATA
- PBM binding z-score [1]: 1.12
- PBM binding z-score [2]: 0.939
- PBM binding z-score [3]: 0.812
- PBM binding z-score [4]: 0.819
- PBM binding z-score [5]: 1.57
- PBM binding z-score [6]: 3.64
- PBM binding z-score [7]: 0.765
- PBM binding z-score [8]: 4.1
- PBM binding z-score [9]: 1.45

Sequence: TAGCCTAGGTCATGCGGGCCAGTAGAGTGTCGGC
- PBM binding z-score [1]: 3.12
- PBM binding z-score [2]: 3.98
- PBM binding z-score [3]: 4.71
- PBM binding z-score [4]: 0.541
- PBM binding z-score [5]: 3.5
- PBM binding z-score [6]: 2.96
- PBM binding z-score [7]: 0.801
- PBM binding z-score [9]: 0.486

Sequence: TAGCCTAGTTCATTGGGCCAGTATAGTACGCATC
- PBM binding z-score [1]: 0.671
- PBM binding z-score [2]: 0.573
- PBM binding z-score [3]: 1.01
- PBM binding z-score [4]: 2.8
- PBM binding z-score [5]: 0.243
- PBM binding z-score [6]: 0.192
- PBM binding z-score [7]: -0.374
- PBM binding z-score [8]: 1.17
- PBM binding z-score [9]: 2.72

Sequence: CCGAGTCGGTTATGGGGCATTCAGGCAACGGTGA
- PBM binding z-score [1]: 0.462
- PBM binding z-score [2]: -0.0743
- PBM binding z-score [3]: -0.117
- PBM binding z-score [4]: -0.648
- PBM binding z-score [5]: -0.27
- PBM binding z-score [6]: 0.224
- PBM binding z-score [7]: -0.00692
- PBM binding z-score [8]: -0.358
- PBM binding z-score [9]: 0.0226

Sequence: ACAGACAGGTGAGTGAAGGTAACTAAGCTGGACG
- PBM binding z-score [1]: 0.0814
- PBM binding z-score [2]: 0.264
- PBM binding z-score [3]: 0.483
- PBM binding z-score [4]: -0.523
- PBM binding z-score [5]: 0.122
- PBM binding z-score [6]: 1.38
- PBM binding z-score [7]: -0.413
- PBM binding z-score [8]: -0.372
- PBM binding z-score [9]: -0.429

Sequence: CCTCGGAGGACAGAAAGTCAGAGCTGTCCGCTTT
- PBM binding z-score [1]: -0.167
- PBM binding z-score [2]: -0.265
- PBM binding z-score [3]: 0.0547
- PBM binding z-score [4]: -0.146
- PBM binding z-score [5]: -0.788
- PBM binding z-score [6]: -0.441
- PBM binding z-score [7]: -0.747
- PBM binding z-score [8]: -0.616
- PBM binding z-score [9]: -0.657

Sequence: CCTATTAGTTGACCATAAGGGCAACCGAAGCTCG
- PBM binding z-score [1]: 2.05
- PBM binding z-score [2]: 1.31
- PBM binding z-score [3]: 0.855
- PBM binding z-score [4]: 0.655
- PBM binding z-score [5]: 1.02
- PBM binding z-score [6]: 2.02
- PBM binding z-score [7]: 1.34
- PBM binding z-score [9]: 1.07

Sequence: TCTATTAGTGGAAGGGCAACCGACGAGTCCGTTT
- PBM binding z-score [1]: 1.21
- PBM binding z-score [2]: 0.443
- PBM binding z-score [3]: 0.673
- PBM binding z-score [4]: 1.28
- PBM binding z-score [5]: 0.619
- PBM binding z-score [6]: 0.13
- PBM binding z-score [7]: 0.0131
- PBM binding z-score [9]: 1.3

Sequence: CCTAGTTGGTCAAGGTCACAAACGCTATAGGTAC
- PBM binding z-score [1]: 4
- PBM binding z-score [2]: 4.1
- PBM binding z-score [3]: 4.24
- PBM binding z-score [4]: 1.87
- PBM binding z-score [5]: 4.02
- PBM binding z-score [6]: 4
- PBM binding z-score [7]: 3.57
- PBM binding z-score [9]: 3.9
